From the supplement of paper PMC11732987, “Enantioselective OTUD7B fragment discovery through chemoproteomics screening and high-throughput optimisation” (Communications Chemistry, 2025)

Experiments:
Assay in all cases: log2 ratio of Biotin-Ahx-Ub-VS probe labelling (fragment/DMSO); higher = less target engagement (more negative = stronger competition), active = hit call of the paper (q ≤ 0.05, log2 ratio ≤ -1)
Details in all cases: compound concentration: 200 uM; treatment time: 3 h
[1] = target: T1, USP42 (UniProt Q9H9J4)
T1 sequence (whole entry): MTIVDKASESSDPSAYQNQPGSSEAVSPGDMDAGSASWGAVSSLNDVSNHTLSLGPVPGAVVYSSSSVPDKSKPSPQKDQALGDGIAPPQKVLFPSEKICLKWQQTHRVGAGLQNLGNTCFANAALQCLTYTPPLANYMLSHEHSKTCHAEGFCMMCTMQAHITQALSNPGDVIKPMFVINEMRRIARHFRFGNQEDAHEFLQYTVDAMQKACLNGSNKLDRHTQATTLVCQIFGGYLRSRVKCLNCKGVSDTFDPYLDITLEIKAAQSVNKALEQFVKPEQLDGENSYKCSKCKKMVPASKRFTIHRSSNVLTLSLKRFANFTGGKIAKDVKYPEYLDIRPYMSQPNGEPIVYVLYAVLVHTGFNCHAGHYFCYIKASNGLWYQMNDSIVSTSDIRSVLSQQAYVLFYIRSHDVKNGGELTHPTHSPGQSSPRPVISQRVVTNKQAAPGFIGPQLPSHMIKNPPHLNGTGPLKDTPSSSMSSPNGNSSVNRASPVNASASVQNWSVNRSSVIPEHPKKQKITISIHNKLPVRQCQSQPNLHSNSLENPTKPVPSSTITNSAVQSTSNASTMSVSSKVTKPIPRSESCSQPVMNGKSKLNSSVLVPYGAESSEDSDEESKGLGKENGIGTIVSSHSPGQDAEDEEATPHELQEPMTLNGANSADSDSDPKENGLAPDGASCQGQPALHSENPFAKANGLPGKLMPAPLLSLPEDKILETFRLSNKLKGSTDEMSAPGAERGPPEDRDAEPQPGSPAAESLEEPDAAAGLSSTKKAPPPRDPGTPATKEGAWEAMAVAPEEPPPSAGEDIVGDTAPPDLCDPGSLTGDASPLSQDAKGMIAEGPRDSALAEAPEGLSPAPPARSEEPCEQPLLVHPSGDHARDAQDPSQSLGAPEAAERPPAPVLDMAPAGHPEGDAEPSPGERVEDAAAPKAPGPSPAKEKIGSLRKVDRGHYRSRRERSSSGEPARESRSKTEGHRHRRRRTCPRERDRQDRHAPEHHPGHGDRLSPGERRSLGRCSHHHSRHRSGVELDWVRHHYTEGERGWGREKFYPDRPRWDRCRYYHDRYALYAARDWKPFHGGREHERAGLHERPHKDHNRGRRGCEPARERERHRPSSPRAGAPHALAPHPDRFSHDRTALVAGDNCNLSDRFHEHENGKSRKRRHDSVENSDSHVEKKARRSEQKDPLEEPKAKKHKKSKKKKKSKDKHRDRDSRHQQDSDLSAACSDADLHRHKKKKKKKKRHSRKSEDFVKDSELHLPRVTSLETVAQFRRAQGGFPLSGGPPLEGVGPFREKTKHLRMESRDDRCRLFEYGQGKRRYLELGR
Summary of the method: (§1)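 Each value is an average log2 ratio of fragment to vehicle, tested by unpaired t-test. The underlying Spectronaut label-free quantities were global-median-normalised, and only proteins with ≥2 unique peptides were included. Triplicate HEK293T lysate samples (495 µg) were exposed to fragment at 200 µM or vehicle for 3 h, then to Biotin-Ahx-Ub-VS at 0.5 µM final for 1 h, before NeutrAvidin enrichment of labelled DUBs, LysC and trypsin digestion, and diaPASEF LC-MS/MS.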

[2] = target: USP46 (UniProt P62068)
Summary of the method: as §1

[3] = target: T2, USP47 (UniProt Q96K76)
T2 sequence (whole entry): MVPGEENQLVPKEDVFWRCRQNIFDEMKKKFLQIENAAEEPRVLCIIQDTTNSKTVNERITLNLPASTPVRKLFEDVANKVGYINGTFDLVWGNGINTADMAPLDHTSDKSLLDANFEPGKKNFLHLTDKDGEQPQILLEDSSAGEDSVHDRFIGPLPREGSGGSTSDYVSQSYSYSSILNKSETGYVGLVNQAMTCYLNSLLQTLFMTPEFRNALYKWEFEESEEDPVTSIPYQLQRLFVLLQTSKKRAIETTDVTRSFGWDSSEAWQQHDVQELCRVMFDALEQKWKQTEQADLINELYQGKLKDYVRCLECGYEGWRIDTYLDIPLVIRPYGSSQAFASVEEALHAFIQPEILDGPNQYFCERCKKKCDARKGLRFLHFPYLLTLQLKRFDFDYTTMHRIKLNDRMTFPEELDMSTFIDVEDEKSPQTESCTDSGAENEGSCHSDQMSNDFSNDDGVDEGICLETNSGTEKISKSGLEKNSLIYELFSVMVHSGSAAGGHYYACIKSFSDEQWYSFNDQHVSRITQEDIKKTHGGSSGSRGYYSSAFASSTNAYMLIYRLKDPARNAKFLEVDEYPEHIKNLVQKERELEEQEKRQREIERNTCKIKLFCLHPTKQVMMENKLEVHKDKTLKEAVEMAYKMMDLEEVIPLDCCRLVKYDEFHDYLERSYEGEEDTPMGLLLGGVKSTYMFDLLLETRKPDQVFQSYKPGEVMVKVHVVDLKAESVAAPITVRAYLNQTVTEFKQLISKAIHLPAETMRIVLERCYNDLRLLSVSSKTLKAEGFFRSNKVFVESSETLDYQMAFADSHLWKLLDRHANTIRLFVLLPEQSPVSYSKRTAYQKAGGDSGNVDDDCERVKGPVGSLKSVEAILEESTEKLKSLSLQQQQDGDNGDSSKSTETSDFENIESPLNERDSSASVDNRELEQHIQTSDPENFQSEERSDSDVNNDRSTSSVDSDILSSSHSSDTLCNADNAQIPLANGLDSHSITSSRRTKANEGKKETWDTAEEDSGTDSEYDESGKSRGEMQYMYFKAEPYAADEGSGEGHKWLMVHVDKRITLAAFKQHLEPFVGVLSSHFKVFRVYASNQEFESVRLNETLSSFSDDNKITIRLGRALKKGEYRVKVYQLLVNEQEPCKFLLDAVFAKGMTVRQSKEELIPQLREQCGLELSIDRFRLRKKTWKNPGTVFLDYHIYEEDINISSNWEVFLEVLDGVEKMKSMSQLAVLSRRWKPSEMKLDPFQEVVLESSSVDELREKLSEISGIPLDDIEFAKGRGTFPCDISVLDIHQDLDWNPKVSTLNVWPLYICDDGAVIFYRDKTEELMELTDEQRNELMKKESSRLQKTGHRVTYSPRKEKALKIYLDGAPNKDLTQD
Summary of the method: as §1

[4] = target: T3, USP48 (UniProt Q86UV5)
T3 sequence (whole entry): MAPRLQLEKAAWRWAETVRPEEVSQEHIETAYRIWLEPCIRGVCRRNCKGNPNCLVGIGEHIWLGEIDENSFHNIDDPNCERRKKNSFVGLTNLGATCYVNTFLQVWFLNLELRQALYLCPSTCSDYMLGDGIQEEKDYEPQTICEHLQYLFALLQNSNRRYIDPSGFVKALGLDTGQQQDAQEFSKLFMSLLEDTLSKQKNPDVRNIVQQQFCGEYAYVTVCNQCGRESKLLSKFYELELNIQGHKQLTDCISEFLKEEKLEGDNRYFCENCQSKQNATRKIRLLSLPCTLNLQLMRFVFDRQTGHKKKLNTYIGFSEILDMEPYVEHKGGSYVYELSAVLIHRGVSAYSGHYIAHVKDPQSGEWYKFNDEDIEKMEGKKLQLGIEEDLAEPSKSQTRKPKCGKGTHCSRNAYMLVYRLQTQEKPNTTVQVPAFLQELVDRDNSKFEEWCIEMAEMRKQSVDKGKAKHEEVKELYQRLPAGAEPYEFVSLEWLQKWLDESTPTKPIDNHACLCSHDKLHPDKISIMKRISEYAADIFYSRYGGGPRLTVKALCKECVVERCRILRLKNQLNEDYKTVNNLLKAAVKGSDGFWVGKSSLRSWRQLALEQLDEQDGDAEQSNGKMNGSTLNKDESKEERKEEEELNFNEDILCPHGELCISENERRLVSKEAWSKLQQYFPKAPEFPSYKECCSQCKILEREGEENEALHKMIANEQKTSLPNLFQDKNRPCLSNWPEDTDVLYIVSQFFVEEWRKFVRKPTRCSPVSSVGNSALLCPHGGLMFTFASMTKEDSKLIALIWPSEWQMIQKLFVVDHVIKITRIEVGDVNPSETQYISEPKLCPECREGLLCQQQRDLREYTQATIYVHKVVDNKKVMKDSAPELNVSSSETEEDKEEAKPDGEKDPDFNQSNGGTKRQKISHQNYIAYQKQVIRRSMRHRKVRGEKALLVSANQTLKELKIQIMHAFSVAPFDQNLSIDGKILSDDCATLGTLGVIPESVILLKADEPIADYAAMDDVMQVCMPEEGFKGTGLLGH
Summary of the method: as §1

[5] = target: T4, USP5 (UniProt P45974)
T4 sequence (whole entry): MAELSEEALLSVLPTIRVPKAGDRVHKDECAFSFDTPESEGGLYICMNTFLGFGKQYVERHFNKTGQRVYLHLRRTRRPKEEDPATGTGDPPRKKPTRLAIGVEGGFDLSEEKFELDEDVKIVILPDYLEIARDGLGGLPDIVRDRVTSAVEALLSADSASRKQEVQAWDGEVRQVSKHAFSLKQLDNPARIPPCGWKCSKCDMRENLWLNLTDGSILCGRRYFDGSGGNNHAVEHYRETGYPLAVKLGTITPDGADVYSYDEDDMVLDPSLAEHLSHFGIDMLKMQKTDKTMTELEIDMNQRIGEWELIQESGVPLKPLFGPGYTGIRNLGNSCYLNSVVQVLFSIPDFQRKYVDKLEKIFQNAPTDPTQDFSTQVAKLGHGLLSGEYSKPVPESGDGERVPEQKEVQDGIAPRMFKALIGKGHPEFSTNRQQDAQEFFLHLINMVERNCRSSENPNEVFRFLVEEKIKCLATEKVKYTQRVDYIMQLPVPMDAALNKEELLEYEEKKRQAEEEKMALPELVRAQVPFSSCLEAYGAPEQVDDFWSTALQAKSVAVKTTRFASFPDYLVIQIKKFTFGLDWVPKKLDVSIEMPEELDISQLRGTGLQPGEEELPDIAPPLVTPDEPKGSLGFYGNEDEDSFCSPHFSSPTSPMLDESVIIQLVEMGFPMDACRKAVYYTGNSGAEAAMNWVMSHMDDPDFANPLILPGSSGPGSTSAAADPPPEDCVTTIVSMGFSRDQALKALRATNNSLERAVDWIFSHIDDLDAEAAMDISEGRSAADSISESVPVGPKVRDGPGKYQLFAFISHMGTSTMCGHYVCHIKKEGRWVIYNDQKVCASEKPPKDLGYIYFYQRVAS
Summary of the method: as §1

[6] = target: USP54 (UniProt Q70EL1)
Summary of the method: as §1

[7] = target: USP7 (UniProt Q93009)
Summary of the method: as §1

[8] = target: T5, USP8 (UniProt P40818)
T5 sequence (whole entry): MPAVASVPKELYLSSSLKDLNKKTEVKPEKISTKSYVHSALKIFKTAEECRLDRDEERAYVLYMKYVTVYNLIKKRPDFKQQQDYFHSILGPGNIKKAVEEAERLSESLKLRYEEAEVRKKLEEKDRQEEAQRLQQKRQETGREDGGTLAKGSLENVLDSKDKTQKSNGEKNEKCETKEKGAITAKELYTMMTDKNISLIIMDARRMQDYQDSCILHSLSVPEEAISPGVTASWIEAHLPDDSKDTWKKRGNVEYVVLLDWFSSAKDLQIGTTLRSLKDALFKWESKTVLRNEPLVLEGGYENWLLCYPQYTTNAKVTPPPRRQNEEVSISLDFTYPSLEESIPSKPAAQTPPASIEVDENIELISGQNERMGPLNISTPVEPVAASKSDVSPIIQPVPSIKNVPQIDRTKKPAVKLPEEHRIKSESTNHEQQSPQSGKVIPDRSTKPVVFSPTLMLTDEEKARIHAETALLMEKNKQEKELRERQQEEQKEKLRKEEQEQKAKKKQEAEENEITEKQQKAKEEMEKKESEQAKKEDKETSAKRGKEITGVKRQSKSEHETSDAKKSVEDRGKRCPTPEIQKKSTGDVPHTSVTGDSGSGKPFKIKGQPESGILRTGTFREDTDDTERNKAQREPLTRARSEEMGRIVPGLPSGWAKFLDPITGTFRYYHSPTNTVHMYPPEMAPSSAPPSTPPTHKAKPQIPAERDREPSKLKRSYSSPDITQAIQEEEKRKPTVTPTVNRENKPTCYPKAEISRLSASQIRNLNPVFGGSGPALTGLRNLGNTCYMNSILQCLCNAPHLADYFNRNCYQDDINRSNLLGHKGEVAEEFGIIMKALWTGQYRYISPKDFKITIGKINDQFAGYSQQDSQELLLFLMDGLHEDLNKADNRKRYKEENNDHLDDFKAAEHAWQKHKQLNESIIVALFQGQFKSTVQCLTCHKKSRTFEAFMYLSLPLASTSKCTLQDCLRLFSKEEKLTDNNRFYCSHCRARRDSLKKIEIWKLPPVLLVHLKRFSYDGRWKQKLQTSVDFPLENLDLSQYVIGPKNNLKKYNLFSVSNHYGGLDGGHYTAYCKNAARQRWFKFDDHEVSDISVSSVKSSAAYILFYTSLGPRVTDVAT
Summary of the method: as §1

[9] = target: USP9X (UniProt Q93008)
Summary of the method: as §1

[10] = target: UniProt O00487
Summary of the method: as §1

Measured: log2 ratio of Biotin-Ahx-Ub-VS probe labelling

Chain of USP46 (P62068 whole entry): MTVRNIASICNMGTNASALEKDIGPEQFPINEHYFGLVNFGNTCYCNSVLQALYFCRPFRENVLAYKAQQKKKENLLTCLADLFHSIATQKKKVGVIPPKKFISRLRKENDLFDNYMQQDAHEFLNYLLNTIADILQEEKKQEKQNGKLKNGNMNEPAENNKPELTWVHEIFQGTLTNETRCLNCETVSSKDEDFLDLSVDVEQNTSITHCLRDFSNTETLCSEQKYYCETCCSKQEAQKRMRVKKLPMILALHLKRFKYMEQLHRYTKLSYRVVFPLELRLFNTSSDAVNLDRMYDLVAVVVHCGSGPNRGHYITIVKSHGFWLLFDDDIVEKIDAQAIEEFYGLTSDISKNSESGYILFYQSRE
Chain of UniProt O00487 (O00487 whole entry): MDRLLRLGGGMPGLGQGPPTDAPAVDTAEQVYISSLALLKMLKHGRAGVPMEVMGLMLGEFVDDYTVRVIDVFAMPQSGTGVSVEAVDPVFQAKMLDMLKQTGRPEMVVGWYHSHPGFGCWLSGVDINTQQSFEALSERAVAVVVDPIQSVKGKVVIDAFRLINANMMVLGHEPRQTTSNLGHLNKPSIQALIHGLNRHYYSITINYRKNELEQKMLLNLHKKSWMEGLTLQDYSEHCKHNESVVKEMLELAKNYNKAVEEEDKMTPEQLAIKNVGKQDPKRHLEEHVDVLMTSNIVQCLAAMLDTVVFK
Chain of USP7 (Q93009 whole entry, looked up): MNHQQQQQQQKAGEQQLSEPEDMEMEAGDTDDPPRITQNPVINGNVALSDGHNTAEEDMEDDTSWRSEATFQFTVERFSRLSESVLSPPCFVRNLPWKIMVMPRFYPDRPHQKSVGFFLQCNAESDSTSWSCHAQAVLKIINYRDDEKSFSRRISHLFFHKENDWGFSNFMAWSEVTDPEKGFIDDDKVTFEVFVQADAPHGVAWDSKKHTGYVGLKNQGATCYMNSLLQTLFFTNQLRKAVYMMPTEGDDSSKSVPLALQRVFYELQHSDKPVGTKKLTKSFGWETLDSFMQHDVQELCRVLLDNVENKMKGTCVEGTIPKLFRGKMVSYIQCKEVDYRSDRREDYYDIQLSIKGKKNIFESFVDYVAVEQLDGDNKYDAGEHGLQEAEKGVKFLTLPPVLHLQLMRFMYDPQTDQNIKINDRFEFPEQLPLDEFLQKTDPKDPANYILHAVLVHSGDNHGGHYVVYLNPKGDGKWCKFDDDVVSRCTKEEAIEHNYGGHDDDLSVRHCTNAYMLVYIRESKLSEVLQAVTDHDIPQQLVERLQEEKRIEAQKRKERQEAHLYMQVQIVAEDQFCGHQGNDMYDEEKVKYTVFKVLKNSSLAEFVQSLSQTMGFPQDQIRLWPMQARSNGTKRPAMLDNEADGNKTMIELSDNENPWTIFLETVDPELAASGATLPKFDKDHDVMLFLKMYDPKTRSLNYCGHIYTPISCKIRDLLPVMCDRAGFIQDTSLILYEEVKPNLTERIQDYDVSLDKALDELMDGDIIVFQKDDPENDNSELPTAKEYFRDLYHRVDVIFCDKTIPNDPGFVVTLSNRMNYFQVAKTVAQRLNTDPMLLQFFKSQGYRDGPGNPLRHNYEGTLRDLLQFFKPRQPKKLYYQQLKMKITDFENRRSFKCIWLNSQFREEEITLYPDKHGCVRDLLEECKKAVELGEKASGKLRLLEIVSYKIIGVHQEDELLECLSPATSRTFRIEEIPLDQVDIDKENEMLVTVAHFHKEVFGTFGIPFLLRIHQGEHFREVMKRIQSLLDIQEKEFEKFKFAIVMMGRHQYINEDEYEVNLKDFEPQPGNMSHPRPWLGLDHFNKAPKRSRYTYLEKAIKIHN
Chain of USP54 (Q70EL1 whole entry): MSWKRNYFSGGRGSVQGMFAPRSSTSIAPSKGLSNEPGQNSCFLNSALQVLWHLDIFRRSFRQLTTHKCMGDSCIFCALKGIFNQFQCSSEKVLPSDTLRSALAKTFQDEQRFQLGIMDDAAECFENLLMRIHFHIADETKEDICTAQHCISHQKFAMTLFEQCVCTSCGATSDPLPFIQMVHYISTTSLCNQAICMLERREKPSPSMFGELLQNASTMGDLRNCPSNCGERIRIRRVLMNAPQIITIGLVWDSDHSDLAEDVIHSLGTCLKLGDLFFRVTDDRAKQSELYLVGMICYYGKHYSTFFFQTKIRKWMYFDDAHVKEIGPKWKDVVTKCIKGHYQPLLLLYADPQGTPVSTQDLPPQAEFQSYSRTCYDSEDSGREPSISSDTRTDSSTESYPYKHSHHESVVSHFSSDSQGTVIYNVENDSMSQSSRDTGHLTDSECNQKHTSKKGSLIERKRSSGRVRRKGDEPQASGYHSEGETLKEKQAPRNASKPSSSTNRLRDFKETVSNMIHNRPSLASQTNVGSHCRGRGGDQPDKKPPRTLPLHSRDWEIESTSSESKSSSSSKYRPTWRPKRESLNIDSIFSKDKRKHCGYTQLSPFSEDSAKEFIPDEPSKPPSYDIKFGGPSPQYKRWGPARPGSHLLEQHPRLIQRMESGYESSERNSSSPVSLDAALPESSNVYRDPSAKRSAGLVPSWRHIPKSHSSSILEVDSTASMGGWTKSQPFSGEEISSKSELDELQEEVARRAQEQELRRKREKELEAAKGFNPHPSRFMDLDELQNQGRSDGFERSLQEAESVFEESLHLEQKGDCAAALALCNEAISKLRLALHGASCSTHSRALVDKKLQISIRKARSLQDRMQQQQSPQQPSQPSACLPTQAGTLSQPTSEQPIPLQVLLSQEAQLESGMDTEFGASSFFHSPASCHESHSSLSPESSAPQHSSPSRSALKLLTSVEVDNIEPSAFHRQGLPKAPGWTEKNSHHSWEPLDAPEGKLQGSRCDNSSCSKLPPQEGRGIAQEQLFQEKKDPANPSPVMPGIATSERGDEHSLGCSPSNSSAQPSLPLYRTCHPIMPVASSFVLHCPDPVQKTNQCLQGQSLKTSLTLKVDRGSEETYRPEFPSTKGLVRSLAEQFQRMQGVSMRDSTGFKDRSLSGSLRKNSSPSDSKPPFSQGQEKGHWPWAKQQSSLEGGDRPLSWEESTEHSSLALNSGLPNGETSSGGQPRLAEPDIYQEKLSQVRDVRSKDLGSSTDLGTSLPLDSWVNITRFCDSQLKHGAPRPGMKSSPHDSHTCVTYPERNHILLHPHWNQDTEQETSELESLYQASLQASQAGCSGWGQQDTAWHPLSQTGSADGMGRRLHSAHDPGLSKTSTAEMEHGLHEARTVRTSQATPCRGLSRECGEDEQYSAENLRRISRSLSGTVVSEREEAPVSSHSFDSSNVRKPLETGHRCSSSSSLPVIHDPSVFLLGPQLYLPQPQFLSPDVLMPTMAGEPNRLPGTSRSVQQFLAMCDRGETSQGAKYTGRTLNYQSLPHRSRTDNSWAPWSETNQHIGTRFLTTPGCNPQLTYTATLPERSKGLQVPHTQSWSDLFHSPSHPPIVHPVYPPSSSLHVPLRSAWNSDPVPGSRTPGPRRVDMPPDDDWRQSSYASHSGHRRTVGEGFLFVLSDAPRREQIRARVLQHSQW

Cc1nc(CN2CCN(C(=O)CCl)CC2)cs1
inactive: [1] 0.251 | [2] -0.246 | [3] -0.236 | [4] -0.0313 | [5] -0.643 | [6] -0.00411 | [7] -0.473 | [8] -0.444 | [9] -0.168 | [10] -0.171
